Source: PubChem BioAssay (NCATS)
Where “and” joins values, the source holds several entries; their conditions need not be identical. Equal entries are not always repeated. Records with an inconclusive call do not appear. A call without a number means that no potency is given here. More than one record can exist for a structure, and the calls need not agree. Calls of active or inactive are those of the source. Unless noted, the call rests on the fitted dose curve; in most records, active means well fitted curve in the direction sought with a large enough effect; inconclusive means small, poorly fitted or top-dose-only effect, or another doubt; inactive means no such curve, though single readings can be large; an effect the other way counts as inactive or inconclusive.

Legend:
[1] = molecular target: Arylsulfatase A (Homo sapiens) (UniProt P15289); assay: qHTS screen for enhancers of Arylsulfatase A (ASA1): LOPAC Validation Assay (AID 720538)
Chain of Arylsulfatase A (Homo sapiens) (P15289 whole entry, looked up): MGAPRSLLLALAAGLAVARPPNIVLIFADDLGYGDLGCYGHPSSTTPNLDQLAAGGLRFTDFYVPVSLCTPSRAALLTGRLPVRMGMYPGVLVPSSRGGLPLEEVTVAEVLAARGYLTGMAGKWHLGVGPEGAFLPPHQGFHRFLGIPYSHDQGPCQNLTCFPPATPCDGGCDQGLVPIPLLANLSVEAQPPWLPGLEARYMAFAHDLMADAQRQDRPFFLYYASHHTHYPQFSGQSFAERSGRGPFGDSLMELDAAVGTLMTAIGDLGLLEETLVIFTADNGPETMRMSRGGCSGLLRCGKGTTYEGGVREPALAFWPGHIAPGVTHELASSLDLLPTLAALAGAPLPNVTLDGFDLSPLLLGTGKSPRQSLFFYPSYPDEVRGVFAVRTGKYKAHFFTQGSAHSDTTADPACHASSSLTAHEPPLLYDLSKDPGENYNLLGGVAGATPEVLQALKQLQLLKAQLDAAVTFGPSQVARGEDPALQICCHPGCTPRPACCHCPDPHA
Procedure, shortened: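 Read-out: fluorescence at Ex=525/Em=598 nm after 1N NaOH final stop. Patient fibroblasts carrying ASA-I179S had 48h compound exposure, then 14h room-temperature pNCS hydrolysis (0.5mM final) in lysis buffer. Signal increase = enhanced activity.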

[2] = qHTS for compounds that reverse cellular toxicity of Amyloid beta (A-beta) peptide in yeast: LOPAC Validation Assay (AID 720559)
Procedure, shortened: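 OD600 growth readout after 48 hr at 30 C; A-beta-toxic yeast plus pinned compounds in medium. Normalization: DMSO = negative, equimolar FeCl3 + clioquinol = positive.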

[3] = qHTS for Activators of Parkin Expression: LOPAC Validation Assay (NLuc Reporter) (AID 720572)
Procedure, shortened: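 NLuc signal, read 10 min after reagent and following a prior FLuc read, is normalized to DMSO (0) and positive controls (100%). Cells: neuronal Parkin-promoter coincidence reporter line; compounds tested 7-point, 24 h, 37 C, 5% CO2.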

[4] = qHTS for Activators of Parkin Expression: LOPAC Validation Assay (FLuc Reporter) (AID 720573)
Procedure, shortened: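 FLuc luminescence read-out from a neuronal line expressing a Parkin-promoter-driven coincidence reporter. Cells treated 24 h at 37 C, 5% CO2 with compounds at 7 concentrations; signal increase normalized to DMSO and positive control.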

[5] = molecular target: T1, Hexokinase-4 (Homo sapiens) + Glucokinase regulatory protein (Homo sapiens) (UniProt P35557+Q14397); assay: qHTS assay for inhibitors of recombinant human GCK-GKRP interaction: Diaphorase-coupled assay (AID 743205)
T1 sequence (P35557 whole entry, looked up): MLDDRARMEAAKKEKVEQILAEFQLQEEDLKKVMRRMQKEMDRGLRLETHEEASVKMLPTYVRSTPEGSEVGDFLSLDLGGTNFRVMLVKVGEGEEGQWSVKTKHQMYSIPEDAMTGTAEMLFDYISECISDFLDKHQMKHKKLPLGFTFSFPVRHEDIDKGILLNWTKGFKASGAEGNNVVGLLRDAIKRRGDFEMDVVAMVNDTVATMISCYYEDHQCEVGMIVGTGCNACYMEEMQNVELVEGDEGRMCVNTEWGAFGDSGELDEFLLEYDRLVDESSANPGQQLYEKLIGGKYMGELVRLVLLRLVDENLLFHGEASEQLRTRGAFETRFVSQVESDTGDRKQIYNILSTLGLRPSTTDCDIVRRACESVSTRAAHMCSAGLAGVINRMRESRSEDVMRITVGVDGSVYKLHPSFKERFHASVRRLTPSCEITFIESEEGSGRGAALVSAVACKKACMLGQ
T1 sequence (Q14397 whole entry, looked up): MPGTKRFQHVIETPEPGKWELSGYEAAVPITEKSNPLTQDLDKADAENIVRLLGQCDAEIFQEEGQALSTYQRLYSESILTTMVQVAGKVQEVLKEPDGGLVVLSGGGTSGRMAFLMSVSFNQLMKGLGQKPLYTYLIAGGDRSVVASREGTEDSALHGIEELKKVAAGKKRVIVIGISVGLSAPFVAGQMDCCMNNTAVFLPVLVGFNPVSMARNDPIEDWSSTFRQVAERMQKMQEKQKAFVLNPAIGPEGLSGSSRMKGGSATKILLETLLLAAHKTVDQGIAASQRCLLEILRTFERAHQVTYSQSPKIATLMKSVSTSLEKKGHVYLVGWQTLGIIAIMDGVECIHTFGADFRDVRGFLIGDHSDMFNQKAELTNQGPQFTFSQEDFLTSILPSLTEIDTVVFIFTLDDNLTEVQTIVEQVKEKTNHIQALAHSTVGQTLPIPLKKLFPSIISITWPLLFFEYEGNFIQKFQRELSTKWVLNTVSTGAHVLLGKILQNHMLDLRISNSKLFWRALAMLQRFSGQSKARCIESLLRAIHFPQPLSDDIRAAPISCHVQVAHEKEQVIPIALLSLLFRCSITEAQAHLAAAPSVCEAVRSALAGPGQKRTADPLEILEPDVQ
Procedure, shortened: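 Resorufin fluorescence (525/590 nm), read each minute over 30 min, reports GCK activity coupled via G6PDH and diaphorase. Reaction: 10 nM GST-GCK, 10 nM FLAG-GKRP, 5 mM glucose, 0.4 mM ATP, 0.15 mM NADP+, 0.1 mM resazurin.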

[6] = molecular target: T1, Hexokinase-4 (Homo sapiens) + Glucokinase regulatory protein (Homo sapiens); assay: qHTS assay for inhibitors of recombinant human GCK-GKRP interaction: ADP-Glo assay (AID 743206)
Procedure, shortened: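 Pin-transferred compounds meet a 15 nM GST-GCK/15 nM FLAG-GKRP/2 uM S6P mix (dispense concentrations). ATP is then added to 0.4 mM final with 5 mM glucose, and the reaction runs 60 min at room temperature. ADP is quantified luminescently.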

[7] = molecular target: T1, Hexokinase-4 (Homo sapiens) + Glucokinase regulatory protein (Homo sapiens); assay: qHTS assay for inhibitors of recombinant human GCK-GKRP interaction: HTRF assay (AID 743207)
Procedure, shortened: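 HTRF read-out (ex 320 nm; 615/665 nm emission) after 60 min RT equilibration of 5 nM GST-GCK, 5 nM FLAG-GKRP, 2 uM S6P, compound and anti-FLAG/anti-GST detection antibodies; signal normalized between DMSO wells with and without GCK.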

[8] = qHTS Assay for Identifying Gametocytocidal Compounds (AID 743244); further: potency means the concentration at half of the fitted maximal effect;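 on max response: actives lower the fluorescent signal which means gametocytes are killed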; details: P. falciparum 3D7 stage III-V gametocytes, alamarBlue, 72 h; max response: stronger effect = lower value
Procedure, shortened: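 In this qHTS viability screen, late-stage 3D7 gametocytes are incubated with compound for 72 h, then with alamarBlue for 24 h; reduced resorufin fluorescence marks killing.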

[9] = qHTS profiling of the MIPE4 collection as inhibitors of Plasmodium falciparum (3D7) proliferation (AID 743344; call rule not given here); details: P. falciparum 3D7 in erythrocytes, SYBR Green DNA fluorescence, 72 h; at 28.5 µM (top of the series) unless noted
Procedure, shortened: (§1)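 Parasite DNA was quantified by SYBR Green I fluorescence (ex 485, em 535 nm) after overnight lysis in saponin/Triton buffer at room temperature. Cultures at 0.3% parasitemia and 2.5% hematocrit were first exposed to compound for 72 h at 37 C; signals were normalised to artemisinin (0.29 uM) and vehicle wells.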

[10] = qHTS profiling of the MIPE4 collection as inhibitors of Plasmodium falciparum (DD2) proliferation (AID 743345; call rule not given here); details: P. falciparum Dd2 in erythrocytes, SYBR Green DNA, 72 h; at 28.5 µM (top of the series) unless noted
Procedure, shortened: as §1

[11] = qHTS profiling of the MIPE4 collection as inhibitors of Plasmodium falciparum (DD2) proliferation (Rep 2) (AID 743346; call rule not given here); details: P. falciparum Dd2 in erythrocytes, SYBR Green DNA, 72 h; at 28.5 µM (top of the series) unless noted
Procedure, shortened: as §1

[12] = qHTS assay for small molecule agonists of the antioxidant response element (ARE) signaling pathway measured by Nrf2-dependant transcriptional activity (AID 720636; active means well fitted curve in the direction sought with a large enough effect in the repeat runs; an effect the other way counts as inactive or inconclusive;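 further: HepG2 cells with an ARE-driven luciferase reporter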)
Procedure, shortened: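 Reporter gene assay, HepG2 ARE-luc: 16 hr compound, 37 C, 5% CO2; read-out luciferase luminescence.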

[13] = qHTS assay for small molecule agonists of the antioxidant response element (ARE) signaling pathway measured by Nrf2-dependant transcriptional activity - cell viability counter screen (AID 720653; active means well fitted curve in the direction sought with a large enough effect in the repeat runs; an effect the other way counts as inactive or inconclusive; further: potency means the concentration at half of the fitted maximal effect); details: ARE-bla HepG2 viability, CellTiter-Glo ATP luminescence, 16 h; max response: stronger effect = lower value
Procedure, shortened: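 ARE-bla HepG2 cells treated with compounds for 16 h at 37C; this counter screen measures viability as intracellular ATP by CellTiter-Glo luminescence after 30 min at room temperature.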

[14] = qHTS assay for cell viability of the p53RE-bla HCT-116 cell line (AID 743292); further: nearly all actives have a fitted effect of over 55% in size; further: potency means the concentration at half of the fitted maximal effect
Procedure, shortened: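 Readout: CellTiter-Glo luminescence after 30 min RT. Treatment: compounds in DMSO, 16 h, 37 C. Cells: CellSensor p53RE-bla HCT-116, 4,000/well, preincubated 5 h.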

[15] = qHTS assay for small molecule antagonists of the retinoid-related orphan receptor gamma (ROR-gamma) signaling pathway - cell viability counter screen (AID 720652; active means well fitted curve in the direction sought with a large enough effect in the repeat runs; an effect the other way counts as inactive or inconclusive;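 further: CHO reporter cells with doxycycline-induced ROR-gamma expression; compound exposure lasted 16 hr before ATP read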)
Procedure, shortened: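 CHO RORE-LUC/TET-ROR line, 1,000 cells/well, 37 C 5% CO2 5 hr; cpd or DMSO + doxycycline induction, 16 hr. CellTiter-Glo, 30 min RT, luminescence = ATP content.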

Row | Structure (SMILES) | Potency [1] | outcome [2] | outcome [3] | Potency [4] | Potency [5] | Potency [6] | Potency [7] | max response [8] | parasite growth, % of DMSO control [9] [%] | parasite growth remaining, % of DMSO control (lower = more inhibition) [10] [%] | parasite growth, % of control (lower = inhibition) [11] [%] | outcome [12] | Potency [13] | Potency [14] | Potency [15] | max response [13] | Potency [8]
1 | Cc1ccccc1N1C(=O)c2cc(S(N)(=O)=O)c(Cl)cc2NC1C (configuration not stated) | inactive | inactive | inactive | inactive | inactive | inactive | inactive | 6.66% (inactive) and 10.8% (inactive) and 1.37% (inactive) | 92.5 | 51 | 83.2 | – | – | – | – | – | –
2 | CN(Cc1cnc2nc(N)nc(N)c2n1)c1ccc(C(=O)N[C@@H](CCC(=O)O)C(=O)O)cc1 | inactive | – | inactive | inactive | inactive | inactive | inactive | -2.41% (inactive) and 9.8% (inactive) | 8.82 | 7.1 | 8.39 | inactive | 0.0447 µM (active) | 0.282 µM (active) | – | – | –
3 | NCCCCCC(=O)O | inactive | inactive | inactive | inactive | inactive | inactive | inactive | -0.169% (inactive) and -6.11% (inactive) | – | 91.3 | 118 | – | – | – | – | – | –
4 | Cc1cc(C(C)(C)C)c(O)c(C)c1CC1=NCCN1 | inactive | – | inactive | inactive | inactive | inactive | inactive | -1.21% (inactive) and 27.5% (inactive) | 80.6 | 95.8 | 68.6 | – | – | – | – | – | –
5 | COc1ccc2c(c1)c(CC(=O)O)c(C)n2C(=O)c1ccc(Cl)cc1 | inactive | inactive | – | inactive | inactive | inactive | inactive | 2.39% (inactive) and 17.2% (inactive) | 55.7 | 103 | 127 | inactive | – | inactive | inactive | 1.73% (inactive) and -1.81% (inactive) | –
6 | NC(=O)OCC(COC(N)=O)c1ccccc1 | inactive | – | inactive | inactive | inactive | inactive | inactive | 0.706% (inactive) and 21.3% (inactive) | – | 97.8 | 95.5 | – | – | – | – | – | –
7 | NC(CO)C(=O)NNCc1ccc(O)c(O)c1O (configuration not stated) | inactive | – | inactive | inactive | inactive | inactive | inactive | 0.751% (inactive) | – | 125 | 89.1 | – | – | – | – | – | –
8 | CN(C)c1nc(N(C)C)nc(N(C)C)n1 | inactive | – | inactive | inactive | inactive | inactive | inactive | 17.1% (inactive) and -2.91% (inactive) | 89.4 | 102 | 104 | – | – | – | – | – | –
9 | Clc1ccc2c(c1)C(N1CCNCC1)=Nc1ccccc1O2 | inactive | – | inactive | inactive | inactive | inactive | inactive | -3.09% (inactive) | 50.7 | 28.9 | 27.9 | – | – | – | – | – | 0.794 µM (active)
